We go through twelve molecules from ChEMBL document CHEMBL3988442, “University of Dundee, Small-Polar-MMV Screening Library” (2021).

For part of these data: Entries with a potency or affinity are not part of this list.

Common to all, as to parameters: scale not given: direction of the effect not stated beside the values
Assay [1] deals with Protein translocase subunit SecA (Escherichia coli (strain K12)) (UniProt P10408). Nature of the assay: Assay to Identify E. coli SecA ATPase Inhibitors. Format: functional. Conditions: 30 µM.
Assay [2] deals with T1, Ubiquitin-activating enzyme e1, putative (Leishmania donovani (strain BPK282A1)) (UniProt E9BSI1).
T1 sequence (whole entry): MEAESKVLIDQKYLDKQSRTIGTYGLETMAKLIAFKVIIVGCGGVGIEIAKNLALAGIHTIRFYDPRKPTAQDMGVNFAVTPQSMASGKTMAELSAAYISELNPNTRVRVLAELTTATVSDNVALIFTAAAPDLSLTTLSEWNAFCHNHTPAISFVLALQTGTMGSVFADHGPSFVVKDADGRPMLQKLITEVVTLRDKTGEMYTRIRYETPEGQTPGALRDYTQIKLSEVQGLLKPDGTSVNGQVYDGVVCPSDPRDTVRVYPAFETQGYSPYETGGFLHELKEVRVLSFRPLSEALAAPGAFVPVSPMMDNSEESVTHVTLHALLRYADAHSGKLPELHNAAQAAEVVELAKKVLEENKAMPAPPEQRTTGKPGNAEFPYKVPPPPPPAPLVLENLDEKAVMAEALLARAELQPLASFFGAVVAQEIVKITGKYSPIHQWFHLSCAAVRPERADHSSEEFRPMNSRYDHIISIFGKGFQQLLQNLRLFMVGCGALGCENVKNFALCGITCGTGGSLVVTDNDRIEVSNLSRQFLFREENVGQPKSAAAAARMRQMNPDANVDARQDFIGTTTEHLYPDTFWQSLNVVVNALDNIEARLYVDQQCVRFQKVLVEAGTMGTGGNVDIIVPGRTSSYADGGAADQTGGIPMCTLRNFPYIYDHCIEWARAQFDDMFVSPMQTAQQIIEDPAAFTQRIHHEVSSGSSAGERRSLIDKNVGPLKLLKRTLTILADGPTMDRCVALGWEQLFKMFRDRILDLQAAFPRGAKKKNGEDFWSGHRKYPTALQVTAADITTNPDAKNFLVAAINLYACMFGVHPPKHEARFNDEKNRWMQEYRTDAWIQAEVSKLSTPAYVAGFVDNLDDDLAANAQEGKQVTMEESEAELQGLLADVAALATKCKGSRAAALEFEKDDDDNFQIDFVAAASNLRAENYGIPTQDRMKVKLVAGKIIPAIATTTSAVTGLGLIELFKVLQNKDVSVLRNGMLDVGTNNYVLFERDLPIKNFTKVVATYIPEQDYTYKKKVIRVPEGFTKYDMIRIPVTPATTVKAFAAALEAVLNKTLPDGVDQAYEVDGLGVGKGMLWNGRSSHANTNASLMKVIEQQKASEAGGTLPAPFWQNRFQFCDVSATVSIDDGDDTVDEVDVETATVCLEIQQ
Nature of the assay: Leishmania donovani Ubiquitin Activating Enzyme (LdE1). Format: functional. Conditions: 30 µM.

In assay [3] the target is Sialic acid-binding Ig-like lectin 9 (Homo sapiens) (UniProt Q9Y336). Nature of the assay: Hs-Siglec9 ALPHAscreen SOP 20170721. To be noted: 10 µM. Background: In Alpha technology, singlet oxygen from a donor bead excites a nearby acceptor bead.
The test system of a further assay is Trypanosoma cruzi. The assay is described as follows: Trypanosoma cruzi phosphomannomutase and mannose-1-phosphate guanylyltransferase assay. Type of assay: functional. To be noted: 10 µM.
For assay [4], the target named is T2, Arginase-2, mitochondrial (Homo sapiens) (UniProt P78540).
T2 sequence (whole entry): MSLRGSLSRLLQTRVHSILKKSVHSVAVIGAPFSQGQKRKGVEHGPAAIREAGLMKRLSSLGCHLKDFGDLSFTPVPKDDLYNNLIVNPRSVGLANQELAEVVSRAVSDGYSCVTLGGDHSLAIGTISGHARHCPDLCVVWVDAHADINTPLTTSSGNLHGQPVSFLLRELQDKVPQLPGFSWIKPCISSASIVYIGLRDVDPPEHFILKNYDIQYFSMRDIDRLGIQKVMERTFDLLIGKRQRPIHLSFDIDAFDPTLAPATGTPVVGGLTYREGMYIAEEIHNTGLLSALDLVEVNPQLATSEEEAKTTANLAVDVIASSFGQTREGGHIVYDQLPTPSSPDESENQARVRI
Nature of the assay: in vitro enzyme assay to detect the production of urea directly proportional to the activity of Arginase II. Further: in the data most compounds retested in dose-response had high values. Type of assay: functional. To be noted: 33.3 µM.

In assay [5] the target is T3, Proteasome subunit beta (Trypanosoma cruzi) (UniProt O96673).
T3 sequence (whole entry): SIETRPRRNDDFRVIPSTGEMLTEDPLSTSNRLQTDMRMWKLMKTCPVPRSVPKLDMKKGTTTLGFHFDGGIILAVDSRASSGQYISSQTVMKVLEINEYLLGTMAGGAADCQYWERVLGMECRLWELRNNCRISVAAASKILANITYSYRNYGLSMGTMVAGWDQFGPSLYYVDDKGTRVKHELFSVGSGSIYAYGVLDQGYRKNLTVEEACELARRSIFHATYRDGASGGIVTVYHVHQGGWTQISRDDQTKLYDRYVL
The assay is described as follows: Trypanosoma cruzi proteasome chymotrypsin-like activity (TcProtChymo) assay. Further: in the data most compounds retested in dose-response had high values. Format: functional. To be noted: 9.37 µM.

The species entered for the next assay is Homo sapiens. The assay is described as follows: To identify inhibition of the IFN signalling (Jak-Stat) pathway via expression of an eGFP reporter gene under the control of an IFN-stimulated response element (ISRE) containing MxA promoter. Format: functional. Conditions: 30 µM.
The target of assay [6] is T4, Tyrosyl-tRNA synthetase, putative (Trypanosoma cruzi (strain CL Brener)) (UniProt Q4DSP6).
T4 sequence (whole entry): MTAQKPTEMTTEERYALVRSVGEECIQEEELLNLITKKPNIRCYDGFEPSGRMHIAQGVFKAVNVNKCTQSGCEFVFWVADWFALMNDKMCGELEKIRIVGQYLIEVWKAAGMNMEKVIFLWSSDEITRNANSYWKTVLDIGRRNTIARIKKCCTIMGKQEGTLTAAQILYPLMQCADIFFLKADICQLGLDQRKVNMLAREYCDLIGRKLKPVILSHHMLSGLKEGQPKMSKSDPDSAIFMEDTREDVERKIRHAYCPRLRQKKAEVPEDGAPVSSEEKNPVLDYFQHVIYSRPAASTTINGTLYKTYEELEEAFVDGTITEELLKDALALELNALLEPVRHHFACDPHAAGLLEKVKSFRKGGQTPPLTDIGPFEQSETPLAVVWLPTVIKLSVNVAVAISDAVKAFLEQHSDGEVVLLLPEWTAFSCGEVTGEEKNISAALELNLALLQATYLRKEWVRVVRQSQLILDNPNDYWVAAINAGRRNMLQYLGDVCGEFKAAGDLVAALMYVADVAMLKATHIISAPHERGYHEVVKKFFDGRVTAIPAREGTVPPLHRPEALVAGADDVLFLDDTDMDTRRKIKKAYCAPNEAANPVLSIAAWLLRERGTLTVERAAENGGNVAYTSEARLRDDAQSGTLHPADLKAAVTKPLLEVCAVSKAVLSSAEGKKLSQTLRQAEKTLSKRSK
Nature of the assay: Trypanosoma cruzi tyrosyl tRNA synthetase (TcYRS) _High Tyrosine SOP. Further: in the data most compounds retested in dose-response had high values. Format: functional. To be noted: 30 µM.

Assay [7] concerns the target T4, Tyrosyl-tRNA synthetase, putative (Trypanosoma cruzi (strain CL Brener)). Nature of the assay: Trypanosoma cruzi tyrosyl tRNA synthetase (TcYRS) SOP. Format: functional. Conditions: 30 µM.
Assay [8] deals with Chromo domain-containing protein 1 (Saccharomyces cerevisiae (strain ATCC 204508 / S288c) (Baker's yeast)) (UniProt P32657). Nature of the assay: ScCHD-1 Enzyme Inhibition Assay. Further: in the data most compounds retested in dose-response had high values. Type of assay: functional. Conditions: 30 µM.
Chromo domain-containing protein 1 (Saccharomyces cerevisiae (strain ATCC 204508 / S288c) (Baker's yeast)), sequence (P32657 whole entry, the tested form may be a part): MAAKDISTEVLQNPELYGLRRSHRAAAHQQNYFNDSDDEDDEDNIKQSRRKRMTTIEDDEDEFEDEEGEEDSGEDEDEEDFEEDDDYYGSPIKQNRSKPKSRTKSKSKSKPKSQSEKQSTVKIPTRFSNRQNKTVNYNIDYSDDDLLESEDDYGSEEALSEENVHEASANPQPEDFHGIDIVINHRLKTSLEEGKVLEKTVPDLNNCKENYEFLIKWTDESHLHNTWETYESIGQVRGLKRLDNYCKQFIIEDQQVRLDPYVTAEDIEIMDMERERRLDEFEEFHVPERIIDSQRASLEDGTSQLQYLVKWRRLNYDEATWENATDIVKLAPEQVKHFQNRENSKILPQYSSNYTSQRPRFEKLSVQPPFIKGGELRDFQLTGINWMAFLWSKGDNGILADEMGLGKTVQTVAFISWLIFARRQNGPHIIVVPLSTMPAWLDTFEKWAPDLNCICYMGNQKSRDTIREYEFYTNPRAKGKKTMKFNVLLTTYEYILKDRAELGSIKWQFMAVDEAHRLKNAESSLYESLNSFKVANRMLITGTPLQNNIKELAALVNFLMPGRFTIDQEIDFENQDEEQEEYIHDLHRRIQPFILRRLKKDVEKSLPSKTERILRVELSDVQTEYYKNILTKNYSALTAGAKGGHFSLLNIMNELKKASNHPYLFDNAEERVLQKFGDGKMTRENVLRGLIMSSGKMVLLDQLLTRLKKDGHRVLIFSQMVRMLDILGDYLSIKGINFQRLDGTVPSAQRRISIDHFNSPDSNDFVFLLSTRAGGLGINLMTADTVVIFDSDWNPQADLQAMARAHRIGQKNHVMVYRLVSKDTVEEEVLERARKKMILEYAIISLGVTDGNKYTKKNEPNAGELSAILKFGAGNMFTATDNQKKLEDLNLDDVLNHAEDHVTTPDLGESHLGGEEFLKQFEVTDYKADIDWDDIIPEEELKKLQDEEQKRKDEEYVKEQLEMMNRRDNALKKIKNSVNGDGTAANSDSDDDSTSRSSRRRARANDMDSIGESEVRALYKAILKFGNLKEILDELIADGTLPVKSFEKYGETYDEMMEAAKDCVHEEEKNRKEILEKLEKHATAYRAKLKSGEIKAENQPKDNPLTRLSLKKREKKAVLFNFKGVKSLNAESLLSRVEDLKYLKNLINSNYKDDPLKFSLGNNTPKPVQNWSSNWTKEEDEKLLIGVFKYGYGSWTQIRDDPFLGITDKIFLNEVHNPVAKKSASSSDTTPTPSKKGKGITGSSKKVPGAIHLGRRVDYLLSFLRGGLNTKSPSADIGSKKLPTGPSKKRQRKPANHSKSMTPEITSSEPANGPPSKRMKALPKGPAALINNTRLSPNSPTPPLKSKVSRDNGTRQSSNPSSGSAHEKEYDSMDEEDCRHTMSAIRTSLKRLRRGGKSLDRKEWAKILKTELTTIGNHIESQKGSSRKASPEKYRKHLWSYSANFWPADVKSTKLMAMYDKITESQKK

Sialic acid-binding Ig-like lectin 9 (Homo sapiens), sequence (Q9Y336 whole entry): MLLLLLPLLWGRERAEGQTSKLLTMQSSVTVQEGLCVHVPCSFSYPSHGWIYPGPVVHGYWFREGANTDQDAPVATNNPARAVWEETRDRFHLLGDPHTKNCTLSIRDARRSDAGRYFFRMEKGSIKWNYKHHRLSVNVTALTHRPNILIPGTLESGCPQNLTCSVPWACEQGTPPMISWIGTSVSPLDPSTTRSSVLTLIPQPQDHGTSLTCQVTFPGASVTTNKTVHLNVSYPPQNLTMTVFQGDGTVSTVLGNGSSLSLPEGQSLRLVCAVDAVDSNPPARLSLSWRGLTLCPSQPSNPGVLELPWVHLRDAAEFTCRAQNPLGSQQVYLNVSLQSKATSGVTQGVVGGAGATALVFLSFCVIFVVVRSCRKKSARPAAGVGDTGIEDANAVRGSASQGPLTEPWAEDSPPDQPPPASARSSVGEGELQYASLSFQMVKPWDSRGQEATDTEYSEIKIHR
Protein translocase subunit SecA (Escherichia coli (strain K12)), sequence (P10408 whole entry): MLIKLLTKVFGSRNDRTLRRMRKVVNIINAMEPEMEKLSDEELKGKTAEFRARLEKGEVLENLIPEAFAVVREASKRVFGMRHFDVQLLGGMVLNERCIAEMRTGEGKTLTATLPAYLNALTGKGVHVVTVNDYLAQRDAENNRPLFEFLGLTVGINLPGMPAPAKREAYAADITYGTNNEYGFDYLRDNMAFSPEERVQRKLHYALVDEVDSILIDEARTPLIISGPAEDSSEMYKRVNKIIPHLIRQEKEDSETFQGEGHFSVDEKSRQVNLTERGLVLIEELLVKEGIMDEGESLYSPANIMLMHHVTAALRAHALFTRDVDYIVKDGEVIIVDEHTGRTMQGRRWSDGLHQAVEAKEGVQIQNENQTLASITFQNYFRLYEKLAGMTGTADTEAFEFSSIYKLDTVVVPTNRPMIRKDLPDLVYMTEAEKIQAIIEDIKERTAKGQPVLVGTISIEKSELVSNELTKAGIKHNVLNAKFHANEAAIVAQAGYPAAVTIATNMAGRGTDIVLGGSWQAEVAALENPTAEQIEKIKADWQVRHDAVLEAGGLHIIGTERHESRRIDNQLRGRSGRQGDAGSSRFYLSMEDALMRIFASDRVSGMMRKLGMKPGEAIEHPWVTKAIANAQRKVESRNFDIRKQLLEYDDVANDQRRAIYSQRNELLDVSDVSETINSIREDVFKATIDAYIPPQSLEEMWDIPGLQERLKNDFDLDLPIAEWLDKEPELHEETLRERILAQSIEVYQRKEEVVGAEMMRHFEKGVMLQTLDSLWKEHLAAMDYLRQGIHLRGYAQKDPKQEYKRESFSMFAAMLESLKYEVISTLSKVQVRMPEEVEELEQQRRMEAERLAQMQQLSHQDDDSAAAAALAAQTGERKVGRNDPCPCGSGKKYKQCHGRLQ

Turning to `CCCNC(=O)NCc1cccnc1OC`, the Percent Effect in assay [1] is -1.2%; in assay [2] it was 13.3%; in [3], 0.677%; in the assay with Trypanosoma cruzi, -0.803%; in [4] it was 2.66%; in assay [5], 14.2%. Moreover, the Percent Effect was 18.8% in the assay listed under Homo sapiens, 2.63% in assay [6], 10.3% in assay [7] and -6.38% in assay [8].

Regarding `Cc1ccc2oc(C(=O)N3CCc4nnc(N(C)C)cc4C3)cc2n1`, the Percent Effect in assay [1] was -3.69%; in assay [2] it was 10.7%; in assay [3] it was 5.58%; in the assay on Trypanosoma cruzi, 3.21%; in [4], 0.887%; in assay [5], 12.8%. Moreover, the Percent Effect in the assay listed under Homo sapiens is 4.8%; in [6] it was 4.74%; in assay [7], 5.13%; in assay [8] it was -10.7%.

With `Cc1nc(C2CCCN(C(=O)COCc3ccccc3Cl)C2)no1` (stereo not given), the Percent Effect in assay [1] is 1.44%; in assay [2] it was -8%; in assay [3], 4.56%; in the assay with Trypanosoma cruzi it was -1.81%; in assay [4] it was 6.21%; in [5], -7.72%. The Percent Effect in the assay listed under Homo sapiens was 10.8%; in assay [6], -1.58%; in [7] it was -5.13%; in assay [8], 3.49%.

Take `CC(C)c1nc(CN(C)C2CCN(CCNS(C)(=O)=O)C2)no1` (stereo not given): the Percent Effect in assay [1] was -0.486%; in assay [2], 15.6%; in assay [3], -6.45%; in the assay with Trypanosoma cruzi, -5.78%; in [4], -11.7%; in [5] it was 12.5%. Also, the Percent Effect in the assay filed under Homo sapiens was 12.2%; in assay [6], 3.92%; in assay [7] it was 7.06%; in [8], -13%.

`Cc1ccccc1S(=O)(=O)N1CCCCC1c1ccn[nH]1` (stereo not given): the Percent Effect in assay [1] was 1.53%; in assay [2] it was 9.33%; in assay [3], -8.62%; with Trypanosoma cruzi, -7.5%; in [4] it was 0.443%; in assay [5], 13.3%. Also, the Percent Effect was 19.3% in the assay listed under Homo sapiens, 0% in [6], 7.5% in assay [7] and -21.7% in [8].

Regarding `CCC1CN(C(=O)c2ccc(Cl)cc2O)CCN1C(C)C` (stereo not given), the Percent Effect in assay [1] is -4.41%; in assay [2] it was 2.7%; in [3] it was 8.13%; in the assay with Trypanosoma cruzi, 6.5%; in assay [4], 11.5%; in [5], 6.34%. For the same molecule, the Percent Effect in the assay listed under Homo sapiens is 12.9%; in [6], 4.79%; in assay [7], 9.76%; in assay [8], -3.73%.

As for `CCc1noc(C(C)N2CCOCC2)n1` (stereo not given), the Percent Effect in [1] is -7.21%; in assay [2], 10.7%; in assay [3], 7.7%; with Trypanosoma cruzi, 0.602%; in assay [4] it was 0.887%; in assay [5] it was 5.85%. Moreover, the Percent Effect in the assay listed under Homo sapiens is 5.17%; in [6], 6.84%; in assay [7], 5.13%; in [8] it was -8.94%.

On to `Cc1cc(OCC(=O)NS(=O)(=O)c2c(C)noc2C)ccc1Cl`, for which the Percent Effect was -0.396% in assay [1]; -5.13% in assay [2]; 2.29% in assay [3]; 4.79% with Trypanosoma cruzi; 0% in assay [4]; 1.28% in [5]. Also, the Percent Effect in the assay filed under Homo sapiens is 18.7%; in assay [6], -5.26%; in assay [7], -1.21%; in [8], 0.575%.

Take `COc1ccc2c(c1)OC1(CCN(Cc3ccc(F)cc3)CC1)CC2=O`: the Percent Effect was -2.19% in assay [1]; 14.3% in assay [2]; -1.29% in [3]; 2.63% in the assay with Trypanosoma cruzi; 2.74% in assay [4]; 9.36% in [5]. Besides, the Percent Effect is 24.9% in the assay filed under Homo sapiens, 2.9% in assay [6], 2.5% in [7] and -12.1% in assay [8].

For `Cc1ccc(NC(=O)C2CSCN2C(=O)c2cc[nH]n2)c(C)c1` (stereo not given), the Percent Effect was -2.87% in assay [1]; 5.13% in assay [2]; 9.07% in assay [3]; 4.79% in the assay with Trypanosoma cruzi; -0.41% in [4]; 0.768% in [5]. The Percent Effect was -8.73% in the assay filed under Homo sapiens, 3.35% in [6], 20.5% in assay [7] and -1.03% in assay [8].

On to `COc1cc(C(=O)N2CCCS2(=O)=O)cc(Cl)c1OC`, for which the Percent Effect in [1] was -4.13%; in assay [2] it was 24%; in [3], 3.41%; in the assay with Trypanosoma cruzi, -0.602%; in assay [4], -4.88%; in [5], 9.07%. The Percent Effect is 7.8% in the assay listed under Homo sapiens, 4.74% in assay [6], 15.4% in assay [7] and -12.8% in assay [8].

Regarding `c1ccc(-c2cnc(CNC3CCCN(c4cccnn4)C3)o2)cc1` (stereo not given), the Percent Effect in assay [1] was -1.65%; in assay [2], -23.1%; in assay [3], 5.28%; in the assay with Trypanosoma cruzi it was 6.48%; in assay [4] it was 1.23%; in assay [5] it was 0.0853%. Moreover, the Percent Effect in the assay listed under Homo sapiens was 7.96%; in assay [6], 14.8%; in assay [7], 22.9%; in [8] it was -1.17%.
